Compounds without any hit were thinned out: in the full panel of roughly 83,000, 20% have a hit.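 Note: values are percent growth. 100 is the growth of untreated cells, values between 100 and 0 indicate rising inhibition; between -100 and 0 indicates cell death.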 A number with no mark means an inactive call. The source made the active and inactive calls. The calls were made as follows: active = growth percent below 10; inactive = the rest.
What was measured:
Test in all cases: NCI-60 one-dose screen, 48 h (100 = growth as untreated, 0 = no growth, -100 = all killed)
Conditions in all cases: 10 µM unless noted
DU-145 prostate = test system: DU-145 prostate
K-562 leukemia = test system: K-562 leukemia
MALME-3M melanoma = test system: MALME-3M melanoma
MDA-MB-231 breast = test system: MDA-MB-231 breast
RXF 393 renal = test system: RXF 393 renal
SF-268 CNS = test system: SF-268 CNS
SF-295 CNS = test system: SF-295 CNS
SF-539 CNS = test system: SF-539 CNS
UACC-257 melanoma = test system: UACC-257 melanoma
M14 melanoma = test system: M14 melanoma
HCT-15 colon = test system: HCT-15 colon
HT29 colon = test system: HT29 colon
SNB-75 CNS = test system: SNB-75 CNS
SNB-19 CNS = test system: SNB-19 CNS
U251 CNS = test system: U251 CNS
PC-3 prostate = test system: PC-3 prostate
SK-MEL-5 melanoma = test system: SK-MEL-5 melanoma
UACC-62 melanoma = test system: UACC-62 melanoma
LOX IMVI melanoma = test system: LOX IMVI melanoma
SK-MEL-28 melanoma = test system: SK-MEL-28 melanoma

Row | Structure (SMILES) | growth (DU-145 prostate) | growth (K-562 leukemia) | growth (MALME-3M melanoma) | growth (MDA-MB-231 breast) | growth (RXF 393 renal) | growth (SF-268 CNS) | growth (SF-295 CNS) | growth (SF-539 CNS) | growth (UACC-257 melanoma) | growth (M14 melanoma) | growth (HCT-15 colon) | growth (HT29 colon) | growth (SNB-75 CNS) | growth (SNB-19 CNS) | growth (U251 CNS) | growth (PC-3 prostate) | growth (SK-MEL-5 melanoma) | growth (UACC-62 melanoma) | growth (LOX IMVI melanoma) | growth (SK-MEL-28 melanoma)
1 | CCN(CC)CCCNc1cc(OC)cc2cccnc12 | 105% | 81.4% | 133% | 89.5% | 96.5% | 96.5% | 105% | 101% | 107% | 127% | 99.7% | 91.6% | 111% | 109% | 94.8% | 93.8% | 95.3% | 110% | 97.2% | 126%
2 | Clc1nc(N2CCC[N+]3(CC2)CC[N+]2(CCCNCC2)CC3)nc(N2CCC[N+]3(CC2)CC[N+]2(CCCNCC2)CC3)n1 (stereo not given) | 91% | 104% | 3.84% (active) | 86.5% | 100% | 76.8% | 104% | 87.5% | 81.3% | 103% | 83.2% | 54.9% | 123% | 112% | 91.7% | 101% | 102% | 96.8% | 98% | 92.2%
3 | Cc1csc(Nc2nc(-c3cccc(Cl)c3)nc(C(Cl)(Cl)Cl)n2)n1 | -30.4% (active) | 65.6% | 102% | 9.88% (active) | -2.8% (active) | 65.8% | 34.1% | 34% | 36.2% | 88.3% | 53.9% | 2.7% (active) | 3.48% (active) | 39.9% | 19.9% | 39.7% | 88.8% | 74.2% | 91.1% | 39.5%
4 | COC(=O)c1sc(-c2ccc(C)cc2)cc1O | 101% | 84.3% | 97.9% | 99.6% | 109% | 96.2% | 112% | 114% | 115% | 101% | 101% | 108% | 105% | 101% | 96.5% | 102% | 103% | 97.1% | 101% | 113%
5 | Cc1cc2c(c(C)n1)CN(C(=O)Nc1nc(-c3cncs3)ccc1N)C2 | 107% | 101% | 96.7% | 113% | 111% | 101% | 99.5% | 86.5% | 103% | 104% | 102% | 91% | 90.3% | 99.5% | 86.9% | 104% | 105% | 91.9% | 111% | 105%
6 | Cc1ccc(-c2nn(CC(=O)N3CCOCC3)c(N)c2C#N)cc1 | 111% | 99.8% | 104% | 108% | 110% | 99% | 102% | 99.2% | 107% | 104% | 105% | 112% | 89.4% | 97.4% | 99.4% | 100% | 102% | 93.1% | 100% | 102%
7 | C#CCOc1cccc(Nc2ncnc3c(NC(=O)CCl)cccc23)c1 | 58.9% | -21.7% (active) | -74.7% (active) | -25.6% (active) | 56.2% | 3.94% (active) | 95.6% | -91.3% (active) | 56.9% | 5.19% (active) | -37.9% (active) | -77.1% (active) | 74.8% | 20.1% | -69.2% (active) | 2.88% (active) | -89.2% (active) | 21.8% | -79.7% (active) | 75%
8 | COc1nc2ccccc2cc1/C=C1/C=C(c2ccccc2)NC1=O | 55.8% | 13.1% | 38.3% | 46.1% | 46% | 48.8% | 28.5% | 19.6% | 60.7% | 24.6% | 30.3% | 10% | 28.8% | 43.4% | 31% | 55.1% | 39.4% | 32.1% | 38.8% | 58.9%
9 | CO[C@]12C=C/C(=C(/C(=O)OCc3cccnc3)C(=O)CCCCCCCC[C@]3(OC)C=C/C(=C(/C(=O)OCc4cccnc4)C(=O)CCCCCCCC1)O3)O2 | -95.3% (active) | 0.254% (active) | -38.4% (active) | -38.3% (active) | -75.4% (active) | -72.1% (active) | -79.1% (active) | -55.2% (active) | -43.2% (active) | -47% (active) | -78.5% (active) | -32.3% (active) | -79.6% (active) | -90.5% (active) | -64.2% (active) | -51.6% (active) | -92.9% (active) | -82.5% (active) | -82.3% (active) | -86.3% (active)
10 | C=C1C(=O)O[C@H]2[C@H]1CC/C(COC(=O)NCc1ccc(Cn3c(=O)sn(CCCC)c3=O)cc1)=C\CC[C@@]1(C)O[C@@H]21 | 20.2% | 0.885% (active) | -24.1% (active) | 38.4% | 33.5% | 82.4% | 101% | 59.6% | 50.8% | 6.26% (active) | 24.4% | 0.335% (active) | 82.7% | 100% | 60.4% | 59.9% | 96.3% | 53.3% | 26.8% | 55.5%
11 | O=C(CN1C(=O)c2ccccc2S1(=O)=O)Nc1nc(-c2cc3ccccc3oc2=O)cs1 | 108% | 100% | 101% | 114% | 105% | 95.7% | 102% | 95.8% | 99.8% | 106% | 108% | 103% | 97.3% | 101% | 99.2% | 97.7% | 99.1% | 97.8% | 99.5% | 107%
12 | O=C1/C(=C/c2ccccc2)COc2ccc(O)cc21 | 88.5% | 17.5% | 106% | 92.9% | 105% | 90.6% | 107% | 108% | 98.2% | 85.8% | 57.1% | 62.7% | 99.7% | 93.6% | 55.1% | 84.2% | 97.3% | 86.6% | 89.8% | 103%
13 | COc1ccc(C(c2cc(OC)c(OC)c(OC)c2)n2cncn2)cc1O (stereo not given) | 19.6% | 8.34% (active) | 70.2% | 43.1% | -13.8% (active) | 48.8% | 2.56% (active) | 9.34% (active) | 44.4% | -1.61% (active) | 14% | 5.3% (active) | 48.6% | 33.3% | 15.3% | 21.2% | 14.6% | 32% | 43.5% | 57%
14 | CC(=O)c1ccc(Nc2nccc(-c3ccc(Cl)cc3)n2)cc1 | 102% | 83.9% | 101% | 101% | 103% | 93% | 101% | 92.3% | 106% | 101% | 82.3% | 86.2% | 105% | 98% | 78.4% | 89.6% | 102% | 86.5% | 90.7% | 113%
15 | N#Cc1nn(-c2ccccn2)c(N)c1C#N | 104% | 94% | 103% | 109% | 127% | 97.2% | 96.2% | 97.2% | 103% | 102% | 102% | 86.4% | 87.3% | 101% | 103% | 95.4% | 104% | 99.1% | 101% | 105%
